Measured values reported in PubChem BioAssay (NCATS).
Results filed as inconclusive are left out. Where a call stands in place of a potency, no number is given. A number with no mark means an inactive call. Activity calls are given as the source filed them. Unless noted, the call rests on the fitted dose curve; in most records, active means well fitted curve in the direction sought with a large enough effect in the repeat runs; inconclusive means weak or mixed curves; inactive means no such curve, though single readings can be large; an effect the other way counts as inactive or inconclusive.

How the values were obtained:
[1] = target: Calcium and integrin-binding protein 1 (Homo sapiens) (UniProt Q99828); assay: Primary qHTS for Identification of Calcium Integrin Binding Protein 1 (CIB1) Competitor (AID 1508620; active means well fitted curve in the direction sought with a large enough effect; an effect the other way counts as inactive or inconclusive;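 further: GST tagged CIB1 binding a fluorescein labelled alphaIIb integrin peptide tracer; top concentration of the series differs between compounds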); settings: CIB1-GST / FITC-alphaIIb peptide fluorescence polarization; series mostly up to 114 µM
Sequence of Calcium and integrin-binding protein 1 (Homo sapiens) (Q99828 whole entry, looked up): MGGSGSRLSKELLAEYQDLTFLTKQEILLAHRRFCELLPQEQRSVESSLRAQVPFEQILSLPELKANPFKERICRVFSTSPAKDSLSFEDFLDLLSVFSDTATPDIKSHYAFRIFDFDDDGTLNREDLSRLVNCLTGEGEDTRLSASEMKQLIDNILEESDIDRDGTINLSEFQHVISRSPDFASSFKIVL
Method in brief: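 CIB1-GST (1 uM final) and compound incubated 15 min at room temperature before adding FITC-alphaIIb peptide tracer (100 nM final). Competition for binding read by fluorescence polarization (ex 480, em 540) after another 15 min at room temperature.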

[2] = target: Cytochrome P450 2D6 (Homo sapiens) (UniProt P10635); assay: Cytochrome P450 family 2 subfamily D member 6 (CYP2D6) small molecule antagonists: luciferase biochemical (cell-free) qHTS assay (AID 1645840); settings: P450-Glo CYP2D6 enzyme, luciferin luminescence, 1 h; series mostly up to 57.4 µM; further: nearly all actives have a fitted effect of over 55% in size; further: potency means the concentration at half of the fitted maximal effect
Sequence of Cytochrome P450 2D6 (Homo sapiens) (P10635 whole entry, looked up): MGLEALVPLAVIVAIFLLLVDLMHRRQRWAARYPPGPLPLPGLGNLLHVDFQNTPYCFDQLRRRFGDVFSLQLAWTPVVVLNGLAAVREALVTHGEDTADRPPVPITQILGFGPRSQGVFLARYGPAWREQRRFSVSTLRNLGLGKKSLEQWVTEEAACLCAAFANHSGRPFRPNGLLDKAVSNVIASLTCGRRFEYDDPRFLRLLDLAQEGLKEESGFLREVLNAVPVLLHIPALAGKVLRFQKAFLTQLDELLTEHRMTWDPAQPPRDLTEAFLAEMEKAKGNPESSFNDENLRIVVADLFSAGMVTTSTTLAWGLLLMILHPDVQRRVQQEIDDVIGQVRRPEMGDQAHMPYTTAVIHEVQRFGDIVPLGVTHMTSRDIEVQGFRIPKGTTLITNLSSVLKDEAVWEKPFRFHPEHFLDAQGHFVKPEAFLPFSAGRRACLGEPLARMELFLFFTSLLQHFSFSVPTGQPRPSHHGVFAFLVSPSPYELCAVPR
Method in brief: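 P450-Glo CYP2D6 system: proluciferin substrate converted by enzyme to luciferin, read by luminescence proportional to activity. Enzyme-substrate mix with compound 10 min at room temperature, then NADPH regeneration 1 h before detection reagent.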

SMILES	Potency [1]	Potency [2]	activity change, negative = inhibition [2]
CCCNCCc1ccc(NS(=O)(=O)c2ccc(OC(F)(F)F)cc2)cc1	inactive	1.34 µM (active)	
COc1cccc(N2CCN(C3=Nc4c(F)cccc4[C@H](CC(=O)O)N3c3cc(C(F)(F)F)ccc3OC)CC2)c1	inactive	inactive	
Cc1csc2c(N[C@@H](C)CN3CCN(S(=O)(=O)c4ccc(Cl)c(Cl)c4)CC3)ncnc12	inactive	0.425 µM (active)	
CCn1c(-c2nonc2N)nc2c(C#CCO)ncc(OCCCN)c21	inactive	inactive	
O=C(Nc1ccccc1)c1ccc(Nc2nnc(-c3ccc(O)cc3)c3ccccc23)cc1	inactive	inactive	
C[C@@H]1CCCN1CCc1cc2cc(-c3ccc(C#N)cc3)ccc2o1	inactive	13.5 µM (active)	
Cc1cc2c(N3CCCC3)nc(N3CCCC3)nc2n1C	inactive	3.01 µM (active)	
N#Cc1cc(CN2CCC(Nc3ncnc4sc(Cl)cc34)CC2)ccc1F	inactive	1.51 µM (active)	
O=c1[nH]c2cccc(N3CCN(Cc4ccc(-c5ccccc5)cc4)CC3)c2o1	inactive	8.49 µM (active)	
C=C(C)[C@@H]1CC=C(COC(=O)NC(=O)c2ncn3c(=O)n(C)nnc23)CC1	inactive	inactive	
OC1(CN2CCC(COc3noc4cccc(O[C@@H]5CCOC5)c34)CC2)CCOCC1	inactive	6.74 µM (active)	
C[C@@H]1C[C@H](C)CN(CCC(=O)Nc2ccc(Br)cc2)C1	inactive	0.0674 µM (active)	
C[C@H](Nc1ncnc2nc[nH]c12)c1cc2cccc(Cl)c2c(=O)n1-c1ccccc1	inactive	inactive	
C=CC(=O)N1CCC(Oc2cc3c(Nc4ccc(Cl)c(Cl)c4F)ncnc3cc2OC)CC1	inactive	2.68 µM (active)	
Cc1cc(C(=O)Cn2cc(C#N)ccc2=O)c(C)n1Cc1ccccc1	inactive	inactive	
O=C(CNC(=O)c1cccc(C(F)(F)F)c1)N[C@@H]1CCN(Cc2ccc(Cl)cc2)C1	inactive	0.0535 µM (active)	
COc1cc2c(cc1-c1c(C)noc1C)ncc1[nH]c(=O)n(C(C)c3ccccn3)c12 (configuration not stated)	inactive	inactive	
O=C(CSc1nc2ccccc2c(=O)n1-c1ccccc1)Nc1ccc2c(c1)CCC2	inactive	inactive	
C=CC(=O)N1CCN(C(=O)CNc2cc(-c3ccccc3Cl)c(Cl)cc2OC)CC1	inactive	12 µM (active)	
COc1ccc(NC(=O)c2ccc(-c3ccc(-c4nnc(C)o4)cc3C)cc2)cc1N1CCN(C)CC1	inactive	30.1 µM (active)	
C#CCNCc1cc2cc(OCc3ccccc3)ccc2[nH]1	inactive	23.9 µM (active)	
COc1cc2nc(C3CC3)nc(N3CCN(c4ccccc4OC)CC3)c2cc1OC	inactive	21.3 µM (active)	
Cc1ccc(S(=O)(=O)NCc2ccc(C(=O)NCCN(Cc3ccccc3)C(C)C)cc2)cc1	inactive	12 µM (active)	
CC#C[C@@H](CC(=O)O)c1ccc(OCc2cccc(-c3ccc(C(F)(F)F)cc3)c2)cc1	inactive	inactive	
COC(=O)c1ccc2c(c1)[nH]c1ncnc(NCCCN3CCCCC3)c12	inactive	inactive	
COc1cc(F)c(C(C)C)cc1-c1ccc(C(F)(F)F)cc1CN1C(=O)OC(c2cc(C(F)(F)F)cc(C(F)(F)F)c2)C1C (configuration not stated)	inactive	inactive	

SMILES	Potency [1]	Potency [2]	activity change, negative = inhibition [2]
O=C(Nc1cccnn1)N1CCN(c2nccc(-c3ccc(F)c(F)c3)n2)CC1	inactive	inactive	
O=C(COc1ccc(C(=O)c2ccccc2)cc1)NC1CCN(Cc2ccccc2)CC1	inactive	0.338 µM (active)	
Cc1csc(N(C(=O)CSc2ccc(-c3ccccc3)nn2)C2CC2)n1	inactive	inactive	
Cc1[nH]cnc1C[C@H]1CCc2c(C)c3ccccc3n2C1=O	inactive	0.301 µM (active)	
CC(NC(=O)Cc1cc(F)cc(F)c1)C(=O)NC1C(=O)N(C)c2ccccc2-c2ccccc21 (configuration not stated)	inactive	inactive	
FC(F)(F)c1ccc(/C=C/c2nc(COc3ccc(CCCCn4ccnn4)cc3)co2)cc1	inactive	inactive	
CCN1CCN(Cc2ccc(NC(=O)c3ccc(C)c(Oc4ccnc5[nH]ccc45)c3)cc2C(F)(F)F)CC1	inactive	10.7 µM (active)	
CC(=O)Nc1nc(C)c(-c2nc(N3CCCC(O)C3)no2)s1 (configuration not stated)	inactive	4.25 µM (active)	
CN(C)C(=O)Nc1cc(-c2ccccc2)ccc1N(C)C	inactive	inactive	
O=c1cc(N2CCN(c3cccc(C(F)(F)F)c3)CC2)[nH]c(=O)n1C1CCCCC1	inactive	inactive	
NCC1CCN(c2nccc(-c3ccc4ccccc4c3)n2)CC1	inactive	9.52 µM (active)	
CCOC(=O)N1CCC(N2CCC[C@@H](NC(=O)c3ccccc3C)C2)CC1	inactive	16.9 µM (active)	
O=C(NCC(=O)N1CCCC1)Nc1ccc2cnccc2c1	inactive	12 µM (active)	
CCO[C@H]1CN(C2CCC(O)(c3ccc4c(c3)OCO4)CC2)C[C@@H]1NC(=O)CNC(=O)c1cccc(C(F)(F)F)c1 (some centres not stated)	inactive	3.38 µM (active)	
O=C(Nc1ccc(Cl)cc1)C1CCCN(C(=O)c2cccc(-c3ccco3)c2)C1 (configuration not stated)	inactive	13.5 µM (active)	
CC(=O)Nc1cccc(Nc2ncnc(N3CCC(OCc4ccc(OC(F)(F)F)cc4)CC3)n2)c1C	inactive	inactive	
Cc1nc2c(C(F)(F)F)cccc2nc1-c1ccc(-c2cccc(S(C)(=O)=O)c2)cc1	inactive	inactive	
N[C@@H]1c2cccnc2[C@H](OC(=O)N2CCC(n3c(=O)[nH]c4ncccc43)CC2)CC[C@H]1c1cccc(F)c1F	inactive	6.74 µM (active)	
Cc1onc(-c2ccccc2)c1C(=O)N1CCN(c2ccc([N+](=O)[O-])cc2Cl)CC1	inactive	5.35 µM (active)	
C=C1CCN([C@H](C)[C@](O)(Cn2cncn2)c2ccc(F)cc2F)CC1	inactive	23.9 µM (active)	
O=c1cc(N2CCOCC2)nc2c3ccccc3ccn12	inactive	19 µM (active)	
CC(C)NCCCn1c(Sc2cc3c(cc2I)OCO3)nc2c(N)ncnc21	inactive	0.536 µM (active)	
COc1ccc2nc(-c3cc(OC)c(OC)c(OC)c3)cc(C(=O)NCC(=O)Nc3ccc(C(C)=O)cc3)c2c1	inactive	inactive	
O=C(NCCN1CCC(n2c(=O)[nH]c3ccccc32)CC1)c1ccc2ccccc2c1	inactive	12 µM (active)	
O=C(NCc1cccs1)c1cc2nc(-c3ccco3)cc(C(F)(F)Cl)n2n1	inactive	7.56 µM (active)	
O=c1cc(OCc2ccc(F)cc2)ccn1-c1ccc(OCCN2CCCC2)cc1	inactive	16.9 µM (active)	

SMILES	Potency [1]	Potency [2]	activity change, negative = inhibition [2]
Cc1cn2cc(C(=O)N(C)CCO)cc(NC3CCOc4cccc(C)c43)c2n1 (configuration not stated)	inactive	inactive	
CCOC(=O)CCNc1cc(N2CCc3ccccc3CC2)nc(-c2cccnc2)n1	inactive	10.7 µM (active)	
CNC1CN(c2ccc3c(=O)c(C(=O)O)cn(-c4nccs4)c3n2)CC1OC (configuration not stated)	inactive		16.1% [at 11.5 µM]
CC(=O)NC[C@H]1CN(c2ccc(N3CCSCC3)c(F)c2)C(=O)O1	inactive	inactive	
Cc1c(C(=O)NCc2cccnc2)nn(-c2ccc(Cl)cc2Cl)c1-c1ccc(Cl)cc1	inactive	0.213 µM (active)	
Cc1cc(C)cc(-c2cnc3cc(Cl)c(-c4cccc(O)c4)cc3c2OCCCN)c1	inactive	7.56 µM (active)	
COC1CCN(C(=O)c2cc(Cc3n[nH]c(=O)c4ccccc34)ccc2F)CC1	inactive	inactive	
COc1cc2ncnc(Oc3ccc(CC(=O)Nc4cnn(C(C)C)c4)cc3)c2cc1OC	inactive	inactive	
O=[N+]([O-])c1cn2c(n1)OC[C@@H](OCc1ccc(-c3ccc(OC(F)(F)F)cc3)nc1)C2	inactive	inactive	
CCC(CC)Nc1nc(C)c(-c2ccc(OC(F)(F)F)cc2OC)nc1OC	inactive	inactive	
CCC(CC)C(c1ccc(Nc2nc3ccccc3s2)cc1)n1cncn1 (configuration not stated)	inactive	2.39 µM (active)	
COc1cc(Br)c(S(=O)(=O)Nc2ccc(Cl)c(O[C@@H]3CCN(C)C3)c2)cc1OC	inactive	15.1 µM (active)	
N#Cc1cc(-c2ccnc(Nc3ccc(N4CCOCC4)cc3)n2)ccc1OC1CCOCC1	inactive	inactive	
O=C(NCCN1CCOCC1)c1cc2c(Oc3ccc(NC(=O)C4(C(=O)Nc5ccc(F)cc5)CC4)cc3)ccnc2[nH]1	inactive	19 µM (active)	
O=C(NC1CCC1)c1ccc(C#Cc2cccc(F)c2)nc1	inactive	inactive	
CCc1cc2c(cc1CC)CC(NCC(O)c1ccc(O)c3[nH]c(=O)ccc13)C2 (configuration not stated)	inactive	9.52 µM (active)	
C=CC(=O)N1CC(N2CCN(C(=O)CNc3cc(C4CC4)c(Cl)cc3O)CC2)C1	inactive	inactive	
CC(C)c1ccc(NC(=O)c2cccs2)c(-c2nc3ccccc3[nH]c2=O)c1	inactive	13.5 µM (active)	
O=C(N[C@H]1CCN(C(=O)c2cc(C(F)(F)F)cc(C(F)(F)F)c2)[C@H](Cc2ccc(Cl)cc2)C1)c1ccnc2ccccc12	inactive	inactive	
O=C(Nc1ccc(Cl)cc1)c1ccccc1NCc1ccncc1	inactive	0.169 µM (active)	
N#CC(CCCN1CCN(/N=C/c2cccnc2)CC1)(c1ccccc1)c1ccccc1	inactive	0.849 µM (active)	
CN(C)[C@@H]1CCc2[nH]c3ccc(NC(=O)c4ccc(F)cc4)cc3c2C1	inactive	inactive	
CCCCNc1ncc2c(-c3ccc(S(=O)(=O)N4CCOCC4)cc3)nn(C3CCC(O)CC3)c2n1 (configuration not stated)	inactive	inactive	
Fc1ccc(-c2nc(C3CCNCC3)sc2-c2ccnc(NC3CC3)n2)cc1	inactive	6.01 µM (active)	
